Here are results for 40 compounds from PubChem BioAssay.

Molecules are shown by their SMILES. The source made the active and inactive calls. How the calls were made is not given here.

Sequence of Pantothenate synthetase (Mycobacterium tuberculosis (strain ATCC 25618 / H37Rv)) (P9WIL5 whole entry, looked up): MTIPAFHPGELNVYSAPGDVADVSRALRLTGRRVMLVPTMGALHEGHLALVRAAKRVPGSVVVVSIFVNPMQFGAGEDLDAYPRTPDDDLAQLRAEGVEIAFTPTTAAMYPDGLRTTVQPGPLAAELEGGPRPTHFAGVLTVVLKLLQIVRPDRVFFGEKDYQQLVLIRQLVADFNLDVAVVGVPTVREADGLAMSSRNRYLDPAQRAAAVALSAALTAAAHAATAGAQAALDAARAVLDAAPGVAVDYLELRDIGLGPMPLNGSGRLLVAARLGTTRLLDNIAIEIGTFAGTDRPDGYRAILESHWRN

The assay has as its target Pantothenate synthetase (Mycobacterium tuberculosis (strain ATCC 25618 / H37Rv)) (UniProt P9WIL5). Put plainly: Recombinant Mtb pantothenate synthetase (PanC) inhibitors, coupled enzyme, confirmatory (AID 375).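 Further: 0% = full reaction with vehicle and 100% = no enzyme background.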 The conditions noted are these: coupled enzyme assay; at 10 µM, active compounds read high.
Consider `CC(=O)OCC(=O)[C@@]1(O)[C@H](C)C[C@H]2[C@@H]3CCC4=CC(=O)C=C[C@]4(C)[C@@]3(F)[C@@H](O)C[C@@]21C`, for which the inhibition was 4% (inactive).
Next, `CCN1CCN(C(=O)c2oc(=O)c3ccccc3c2-c2ccc(C)cc2)CC1`: 0% (inactive); `COc1cc(C)nc(N2CCCC(C(=O)Nc3cccc(Cl)c3Cl)C2)n1` (stereo not given): 0% (inactive); `CC(C)CC(c1nnnn1CC1CCCO1)N1CCN(Cc2ccc3c(c2)OCO3)CC1` (stereo not given): 0% (inactive).
Next, `CC1CCc2nn(CC(=O)NCCN3CCOCC3)cc2C1` (stereo not given): 0% (inactive); `C/C(N)=C(/C#N)C(=O)COC(=O)c1cc(S(=O)(=O)N2CCCCC2)ccc1C`: 0% (inactive).
For the compound `Cc1cc(C(=O)Cn2cncn2)c(C)n1CCc1ccc(F)cc1`, the inhibition was 1% (inactive).
Next, `COC(=O)c1cc(OC)c(OC)cc1NC(=O)c1ccc(Br)o1`: 0% (inactive).
In the case of `Cc1cccc(NC(=O)CC2CCC2)c1`, the inhibition is 0% (inactive).
Consider `COc1ccc(CC(=O)N2CCOCC2)cc1OC`, for which the inhibition is 2% (inactive).
For `Cc1cc2c(=O)n(CC(=O)N3CCN(c4ccccc4)CC3)cnc2s1` the value was 0% (inactive); for `O=C(NC1CCN(Cc2ccccc2)CC1)C1CCN(S(=O)(=O)c2cccc3cccnc23)CC1`, 0% (inactive).
Regarding `COCCNc1nc(SCC(=O)N2CCN(c3ccccc3)CC2)nc2ccccc12`, the inhibition is 5% (inactive).
Regarding `O=C(NC1=NCCS1)c1nc(-c2ccccc2)n(-c2ccccc2)n1`, the inhibition is 3% (inactive).
As for `CCOC(=O)CNS(=O)(=O)c1c(C)noc1C`, the inhibition was 0% (inactive).
As for `Cc1cnc(C(=O)NCCc2ccc(S(=O)(=O)NC(=O)NC3CCCCC3)cc2)cn1`, the inhibition was 5% (inactive).
For `COc1ccccc1-n1nnnc1SCc1cc2c(cc1Br)OCO2`, the inhibition is 0% (inactive).
On to `CN1CCN(C2=C(Cl)C(=O)N(c3cccc(Cl)c3)C2=O)CC1`, for which the inhibition was 3% (inactive).
For `COCCN1CN(S(=O)(=O)c2ccccc2)c2nc3ccccc3nc21`, the inhibition was 0% (inactive).
As to `CCOC(=O)N1CCN(S(=O)(=O)c2cc(Cl)ccc2Cl)CC1`, the inhibition was 3% (inactive).
Regarding `O=C(C1CCCO1)N1CCc2ccccc21` (stereo not given), the inhibition is 10% (inactive).
`COC(=O)c1ccccc1NC(=O)C1CCN(S(=O)(=O)c2cc(C)ccc2OC)CC1`: the inhibition was 0% (inactive).
As for `COc1ccccc1NC(=O)C1(C)Cc2ccccc2C(=O)O1` (stereo not given), the inhibition was 0% (inactive).
As for `CC(C)N(C(=O)COC(=O)c1ccc(O)cc1)C(C)C`, the inhibition is 1% (inactive).
Regarding `Cn1c(=O)c(C(=O)Nc2cccnc2)c(O)c2ccccc21`, the inhibition was 5% (inactive).
Next, `CCc1ccc(CCC(=O)Nc2ccc(C)c(C)c2)o1`: 4% (inactive); `COc1ccc(OC)c(-n2nnnc2SCC(=O)NCc2ccc3c(c2)OCO3)c1`: 0% (inactive).
For the compound `COc1cccc(NC(=O)N2CCN(c3cccc(C)c3C)CC2)c1`, the inhibition was 0% (inactive).
For `CCn1cc(C(=O)NCCCOC)c(=O)c2cc(S(=O)(=O)N(C)C)ccc21` the value was 0% (inactive).
On to `COc1ccc(-c2nc(C)c(C(C)=O)n2O)cc1OC`, for which the inhibition was 0% (inactive).
Regarding `c1ccc(Cn2nnc3c(N4CCCCCC4)ncnc32)cc1`, the inhibition is 7% (inactive).
`CCN(C(=O)COC(=O)c1cc(C)n(-c2ccc(F)cc2)c1C)C1CCS(=O)(=O)C1` (stereo not given): the inhibition is 1% (inactive).
For `CCOC(=O)N1CCC2(CC1)CC(=O)c1c(ccc3oc(C(=O)O)c(C)c13)O2` the value was 0% (inactive); for `CCOC(=O)C1=C(C)OC(N)=C(C#N)C1c1ccoc1` (stereo not given), 0% (inactive); for `CCn1ncc(C2=NOC(C(=O)NCc3ccccc3)C2)c1C` (stereo not given), 6% (inactive).
Consider `O=C1C(Cl)=C(NCC2CCCO2)C(=O)N1CCc1ccccc1` (stereo not given), for which the inhibition was 0% (inactive).
`CCOC(=O)c1ccc(N(CC(=O)NC2CCCC2)C(=O)CNC(=O)c2ccco2)cc1`: the inhibition is 6% (inactive).
For `O=C(CN(CCc1ccccc1)C(=O)CNS(=O)(=O)c1ccccc1)NCC1CCCO1` (stereo not given) the value was 0% (inactive); for `CCOC(=O)N1CCN(C(=O)Nc2ccc(Cl)cc2)CC1`, 0% (inactive).
For the compound `CCc1nnc(NC(=O)CSc2nc3ccccc3s2)s1`, the inhibition was 2% (inactive).

One may read the inhibition as how much of the control response was suppressed.
